Data on six molecules can be found in PubChem BioAssay (Tox21).

The nature of assay [1]: qHTS assay to identify small molecule antagonists of the estrogen related receptor (ERR) signaling pathway from Tox21 library - cell viability counter screen (AID 1224834). Also: nearly all actives have a fitted effect of over 30% in size. Put shortly:
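Viability readout (CellTiter-Fluor fluorescence, 30 min at 37 C) multiplexed with the ERR assay; cells treated 17.5 h at 37 C with compounds delivered in DMSO.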

For assay [2], the target named is Luciferin 4-monooxygenase (Photinus pyralis) (UniProt P08659). Kind of assay: qHTS assay to identify small molecule inhibitors of firefly luciferase (AID 1224835). Also: nearly all actives have a fitted effect of over 25% in size. Also: potency is read from the fitted curve at half-maximal effect. The method in brief: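 Quantitative HTS format; KM concentrations of both substrates. Purified P. pyralis FLuc activity quantified from luminescence images.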
Assay [3] is described as follows: qHTS assay to identify small molecule agonists of the constitutive androstane receptor (CAR) signaling pathway - cell viability counter screen (AID 1224836). Also: series mostly up to about 92 µM; nearly all actives have a fitted effect of over 45% in size. Put shortly:
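Multiplexed viability check: HepG2-CYP2B6-hCAR cells, 15-point compound dosing, 0.75 uM PK11195 final, 23 h at 37 C, CellTiter-Fluor fluorescence.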

Assay [4] in a line: qHTS assay to identify small molecule antagonists of the constitutive androstane receptor (CAR) signaling pathway - cell viability counter screen (AID 1224837). Also: series mostly up to about 92 µM; nearly all actives have a fitted effect of over 45% in size. Put shortly: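 Fluorescence from CellTiter-Fluor served as the viability signal. Human hepatoma HepG2 cells stably bearing hCAR and CYP2B6-2.2kb received compound plus CITCO (50 nM final) for 23 hr.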
For orientation: qHTS replaces the single test concentration by a dilution series.

Assay [5] addresses Nuclear receptor subfamily 1 group I member 3 (Homo sapiens) (UniProt Q14994). The assay is described as follows: qHTS assay to identify small molecule antagonists of the constitutive androstane receptor (CAR) signaling pathway (AID 1224838).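 Also: HepG2 cells stably expressing hCAR with CYP2B6 luciferase reporter stimulated by CITCO; nearly all actives have a fitted effect of over 40% in size.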 The method in brief: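 Quantitative HTS in double-stable HepG2-CYP2B6-hCAR cells. After 4 h plating, cells get compound (15 concentrations) and CITCO at 50 nM final, incubate 24 h at 37 C, then ONE-Glo luminescence is read.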

Assay [6] is described as follows: qHTS assay to identify small molecule antagonists of the estrogen related receptor signaling pathway with the pleiotropic PPARgamma coactivator (PGC) from Tox21 10K library - cell viability counter screen (AID 1224840; active = well fitted cell-killing curve with a large enough effect in the repeat runs, not every such curve was filed as active; also: nearly all actives have a fitted effect of over 40% in size). The method in brief:
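Compounds in DMSO, alongside positive and negative controls, were pinned onto PGC/ERR cells (2,000 per well). Exposure lasted 17.5 hours at 37 C, followed by a 30-minute CellTiter-Fluor incubation and fluorescence reading.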

Assay [7] concerns the target Thyrotropin receptor (Homo sapiens) (UniProt P16473). The assay is described as follows: qHTS assay to identify small molecule agonists of the thyroid stimulating hormone receptor (TSHR) signaling pathway (AID 1224843; calls by dose curve; also: nearly all actives have a fitted effect of over 45% in size). Put shortly:
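TSHR-expressing HEK293 cells (800 per well) were exposed to compounds for 30 min at room temperature. cAMP was then detected by HTRF competition with cAMP-d2 and anti-cAMP cryptate, read after 1 h at room temperature. Fifteen concentrations, triplicate.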

Assay [8] in a line: qHTS assay to identify small molecule agonists of the hypoxia (HIF-1) signaling pathway - cell viability counter screen (AID 1224844; calls by dose curve; also: nearly all actives have a fitted effect of over 50% in size). The method in brief: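 Luminescent ATP content (CellTiter-Glo, 30 min, room temperature) served as the viability measure in HRE-bla ME-180 cells exposed to compounds for 17 hrs in low-serum medium (0.5% dialyzed FBS).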
Assay [9] in a line: qHTS assay to identify small molecule agonists of H2AX (AID 1224845; active = well fitted activation curve with a large enough effect in the signal ratio in the repeat runs, not every such curve was filed as active; the % refers to the signal ratio). The method in brief: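 Wild-type CHO-K1 cells plated overnight, then exposed 3 hr at 37C to compounds at 15 concentrations (0.76% DMSO). Lysed, then HTRF anti-pH2AX(S139)-cryptate/anti-H2AX-d2 detection after 24 hr at room temperature; emissions 665 and 620 nm.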
The nature of assay [10]: qHTS assay to identify small molecule agonists of the hypoxia (HIF-1) signaling pathway (AID 1224846; active = well fitted activation curve with a large enough effect in the signal ratio in the repeat runs, not every such curve was filed as active; the % refers to the signal ratio). The method in brief: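 Measured by blue/green FRET after loading CCF4-AM: beta-lactamase expressed from a hypoxia response element in ME-180 cells. Test agents were delivered in DMSO and left 17 hrs; cells had been plated 5 hrs earlier in low-serum (0.5% dialyzed FBS) medium.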

Assay [11] in a line: qHTS assay to identify small molecule agonists of H2AX - cell viability counter screen (AID 1224847; calls by dose curve; also: top concentration of the series differs between compounds; nearly all actives have a fitted effect of over 30% in size). The method in brief: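 After overnight plating of 1000 CHO-K1 cells per well, a 15-concentration compound series was applied for 3 hr at 37C. Luminescence from CellTiter-Glo, read following 30 min at room temperature, reflected cell viability.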
Assay [12] is described as follows: qHTS RealTime-Glo MT Cell Viability Assay in HepG2 cells - 24 hour (AID 1224867). Also: nearly all actives have a fitted effect of over 50% in size. The method in brief:
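HepG2 cells (600/well) were dispensed with RealTime-Glo reagents, incubated 5 h at 37 °C, then treated with compounds in DMSO for up to 40 h. Nonlytic NanoLuc luminescence reflecting viable cells was read at each stated time point.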

Assay [13] can be described thus: A CellTox Green Cytotoxicity Assay to monitor cytotoxicity in HEK293 cells - 0 hour (AID 1224869). Also: nearly all actives have a fitted effect of over 50% in size. Put shortly:
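Each value comes from one timepoint of a single continuous run in which HEK293 cells with CellTox Green were exposed to compound for up to 40 h at 37 C, dye fluorescence rising with cell death.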

Assay [14] is described as follows: qHTS RealTime-Glo MT Cell Viability Assay in HepG2 cells - 40 hour (AID 1224870). Also: nearly all actives have a fitted effect of over 50% in size. Put shortly:
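HepG2 cells mixed with RealTime-Glo MT reagents (NanoLuc plus cell-permeant prosubstrate) were seeded at 600 cells/well, incubated 5 h at 37 C/5% CO2, then pinned with compounds in DMSO; nonlytic luminescence tracked viability during 40 h treatment.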

For assay [15], the target named is Nuclear receptor subfamily 1 group I member 3 (Homo sapiens) (UniProt Q14994). Kind of assay: qHTS assay to identify small molecule agonists of the constitutive androstane receptor (CAR) signaling pathway (AID 1224839). Also: nearly all actives have a fitted effect of over 15% in size. Also: potency is read from the fitted curve at half-maximal effect.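 As to activation: HepG2 cells stably carrying human CAR and a CYP2B6 luciferase reporter; series mostly up to about 92 µM.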 The method in brief:
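Using human hepatoma HepG2 cells engineered with hCAR and a CYP2B6-2.2kb reporter, 15-concentration compound series were incubated 24 h alongside PK11195 at 0.75 uM final, with luminescence quantified afterwards.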

Assay [16] can be described thus: qHTS RealTime-Glo MT Cell Viability Assay in HEK293 cells - 32 hour (AID 1224868). Put shortly:
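HEK293 cells seeded with NanoLuc/prosubstrate reagent, rested 5 h at 37 C, then dosed and kept at 37 C up to 40 h. Nonlytic real-time luminescence from viable cells read at 0, 8, 16, 24, 32 and 40 h.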

Assay [17] in a line: qHTS assay to identify small molecule antagonists of the estrogen related receptor signaling pathway with the pleiotropic PPARgamma coactivator (PGC) from Tox21 10K library (AID 1224841; call rule not given here). Put shortly: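 Compound exposure ran 18 hours at 37 C in PGC/ERR cells (2,000/well) that had first rested 6 hours in a 37 C/5% CO2 incubator. Luciferase activity was then detected with One-Glo after a 30-minute room-temperature step.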

The nature of assay [18]: qHTS assay to identify small molecule agonists of the estrogen related receptor signaling pathway with the pleiotropic PPARgamma coactivator (PGC) from Tox21 10K library (AID 1224842). Also: nearly all actives have a fitted effect of over 15% in size. The method in brief: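 PGC/ERR reporter cells (NTP line) were seeded 2,000 per well, rested 6 h at 37 C/5% CO2, then pin-dosed with compounds in DMSO for 18 h at 37 C; luciferase read by One-Glo luminescence after 30 min at room temperature.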

The nature of assay [19]: qHTS assay to identify small molecule antagonists of the estrogen related receptor (ERR) signaling pathway from Tox21 library (AID 1224848). Also: nearly all actives have a fitted effect of over 50% in size. Put shortly:
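Cells: ERR line, 2,000/well; 6 h preincubation 37 C/5% CO2. Cpd in DMSO via pin tool; 18 h, 37 C. ONE-Glo, 30 min RT, luminescence.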

The structures appear in SMILES notation. Unmarked numbers belong to inactive results. Inconclusive results are not listed. Calls of active or inactive are those of the source. Unless noted, calls follow the shape of the dose curve; as a rule, active = well fitted curve in the direction sought with a large enough effect in the repeat runs; inconclusive = weak or mixed curves; inactive = no such curve, though single readings can be large; an effect the other way counts as inactive or inconclusive.
% is scaled to controls: 0 for no effect and ±100 for the full control effect.

Chain of Luciferin 4-monooxygenase (Photinus pyralis) (P08659 whole entry, looked up): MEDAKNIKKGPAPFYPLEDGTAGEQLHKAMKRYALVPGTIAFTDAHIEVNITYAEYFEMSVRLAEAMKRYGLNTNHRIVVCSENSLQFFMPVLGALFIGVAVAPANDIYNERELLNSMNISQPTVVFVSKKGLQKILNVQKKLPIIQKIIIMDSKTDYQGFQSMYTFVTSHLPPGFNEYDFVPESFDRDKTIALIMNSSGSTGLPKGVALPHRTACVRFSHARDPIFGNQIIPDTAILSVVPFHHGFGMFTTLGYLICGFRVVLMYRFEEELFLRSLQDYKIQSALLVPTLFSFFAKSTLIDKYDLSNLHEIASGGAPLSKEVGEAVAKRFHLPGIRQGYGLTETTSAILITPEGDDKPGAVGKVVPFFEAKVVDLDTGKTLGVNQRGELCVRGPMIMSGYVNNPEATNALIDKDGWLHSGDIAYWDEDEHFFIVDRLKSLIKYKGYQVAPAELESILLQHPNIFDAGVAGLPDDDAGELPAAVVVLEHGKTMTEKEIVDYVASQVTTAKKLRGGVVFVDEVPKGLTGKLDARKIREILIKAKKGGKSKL
Chain of Thyrotropin receptor (Homo sapiens) (P16473 whole entry, looked up): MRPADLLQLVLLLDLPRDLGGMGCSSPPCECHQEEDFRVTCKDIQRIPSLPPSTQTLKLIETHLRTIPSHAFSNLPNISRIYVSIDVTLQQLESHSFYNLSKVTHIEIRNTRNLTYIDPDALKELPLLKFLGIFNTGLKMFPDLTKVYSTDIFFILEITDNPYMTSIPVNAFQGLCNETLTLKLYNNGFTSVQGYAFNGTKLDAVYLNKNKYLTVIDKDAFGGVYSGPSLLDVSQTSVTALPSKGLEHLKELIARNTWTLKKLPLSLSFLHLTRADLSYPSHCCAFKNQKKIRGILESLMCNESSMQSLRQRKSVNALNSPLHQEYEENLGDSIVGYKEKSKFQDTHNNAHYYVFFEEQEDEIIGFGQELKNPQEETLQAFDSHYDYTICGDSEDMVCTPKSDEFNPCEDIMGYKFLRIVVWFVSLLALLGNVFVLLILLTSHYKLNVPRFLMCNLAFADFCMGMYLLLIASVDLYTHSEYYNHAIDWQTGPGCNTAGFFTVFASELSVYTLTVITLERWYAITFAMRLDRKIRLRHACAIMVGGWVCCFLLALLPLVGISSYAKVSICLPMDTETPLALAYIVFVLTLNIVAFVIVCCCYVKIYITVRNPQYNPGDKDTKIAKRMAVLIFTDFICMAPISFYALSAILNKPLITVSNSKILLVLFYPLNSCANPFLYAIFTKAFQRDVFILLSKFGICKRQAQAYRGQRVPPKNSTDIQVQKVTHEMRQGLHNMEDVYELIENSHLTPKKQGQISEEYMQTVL
Chain of Nuclear receptor subfamily 1 group I member 3 (Homo sapiens) (Q14994 whole entry, looked up): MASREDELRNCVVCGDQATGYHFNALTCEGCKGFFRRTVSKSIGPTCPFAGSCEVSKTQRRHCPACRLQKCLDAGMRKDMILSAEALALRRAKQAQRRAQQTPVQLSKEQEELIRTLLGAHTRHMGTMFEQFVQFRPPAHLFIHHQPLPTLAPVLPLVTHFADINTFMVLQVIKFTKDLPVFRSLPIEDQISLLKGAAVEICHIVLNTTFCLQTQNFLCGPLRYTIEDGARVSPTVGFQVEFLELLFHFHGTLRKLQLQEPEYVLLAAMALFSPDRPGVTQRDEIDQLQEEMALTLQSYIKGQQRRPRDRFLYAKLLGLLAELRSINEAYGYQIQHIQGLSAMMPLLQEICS

Regarding `CCOC(=O)CC(O)(CC(=O)OCC)C(=O)OCC`, the Potency entry in assay [1], in assay [2], in [3], in assay [4], in assay [5] and in assay [6] was “inactive” each time. Besides, the Potency result in assay [7], in [8], in assay [9], in assay [11], in assay [13] and in [14] was “inactive” throughout. Besides, the outcome in [10] and in assay [12] was inactive.
For `c1ccc(-c2ccc(-c3ccccc3)cc2)cc1`, the figures for the viability change, negative = cytotoxic in [1], in assay [3] and in assay [6] were 0.464% [at 19 µM], 4.23% [at 19 µM] and 3.19% [at 19 µM], respectively. In addition, the Potency in [2] is 820 nM (active); in assay [15], 3530 nM (active). Moreover, the activity change, negative = cytotoxicity in [4] is -2.21% [at 19 µM]; in [8] it was 1.63% [at 15.8 µM]; in [11] it was -0.782% [at 31.6 µM]; in [12] it was 1.53% [at 15.8 µM]. Moreover, the activity, negative = inhibition in assay [5] is 139% [at 19 µM]. In addition, the activation (H2AX phosphorylation) in assay [9] was -0.824% [at 31.6 µM]. In [10], the activation is -1.07% [at 15.8 µM]. The activity change, negative = cytotoxic in assay [16] is 0.807% [at 15.8 µM]; in assay [14], 3.84% [at 15.8 µM]. Moreover, in assay [13], the cytotoxicity is -5.7% [at 15.8 µM].
For the molecule `Cc1cc(N)n(-c2ccccc2)n1`, the Potency result in [1], in [2], in [3], in [4], in assay [5] and in assay [6] was “inactive” throughout. The Potency entry in assay [17], in [18], in assay [7], in assay [8], in [9] and in assay [11] was “inactive” in each case. Moreover, the Potency entry in assay [19], in assay [16], in assay [13] and in assay [14] was “inactive” throughout. In addition, the molecule was classed as inactive in assay [10] and in assay [12].
With `CC(=O)OCC(=O)[C@@]1(O)CC[C@H]2[C@@H]3CCC4=CC(=O)C=C[C@]4(C)[C@@]3(F)[C@@H](O)C[C@@]21C`, the Potency entry in assay [1], in assay [2], in [3], in assay [4], in [15] and in assay [6] was “inactive” each time. Also, the Potency entry in assay [7], in [8], in assay [9], in assay [11], in assay [16] and in [13] was “inactive” each time. Also, in [14], the Potency entry is “inactive”. In addition, the result in [10] and in [12] was inactive.
Turning to `CC(C)CCCCCOC(=O)CS`, the Potency entry in assay [1], in assay [2], in assay [3], in assay [4], in assay [5] and in [15] was “inactive” throughout. Moreover, the Potency result in assay [6], in assay [8], in assay [9], in assay [11], in assay [16] and in assay [13] was “inactive” throughout. Moreover, in assay [14], the Potency entry was “inactive”. For the same molecule, the call in assay [10] and in [12] was inactive.
With `CCc1ccc(C(=O)C(C)CN2CCCCC2)cc1` (stereo not given), the Potency entry in assay [1], in [2], in assay [3], in [4], in [15] and in assay [6] was “inactive” throughout. Further, the Potency entry in assay [7], in [8], in assay [9], in assay [11], in [16] and in assay [14] was “inactive” each time. Besides, the molecule was classed as inactive in assay [10].
